The text below walks through data of PubChem BioAssay AID588405 (Sanford-Burnham Center for Chemical Genomics, 2011).

About 6,200 (1.7%) of roughly 360,000 compounds were called active.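 The calls were made as follows: active = inhibition of at least 50% at 20 µM; inactive = the rest.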 For the sample, actives were picked, then their nearest neighbours and some compounds at random.

The experiment is described as follows: inhibition of PEG-3 promoter activity – cell-based, HeLa, luciferase luminescence, primary screen (AID 588405). The conditions noted are these: HeLa PEG-Prom luciferase reporter, overnight, at 20 µM, active compounds read high. For orientation: In a reporter assay the amount or activity of a reporter protein is the signal.
On to `CCNC(=O)C1CCCN(C(=O)c2cc(F)ccc2C)CC1` (configuration not stated), for which the inhibition (as a rule, the change of the read-out against control, counted positive when it falls) was 2.54% (inactive).
Turning to `CC(=O)Nc1cccc(-c2cc(NC(C)=O)c3ncc(-c4ccccc4)n3c2)c1`, the inhibition is 20.6% (inactive).
The result for `COc1cccc(-c2cc3nc(NCCOc4ccccc4Cl)n(C)c(=O)c3s2)c1` reads -22% (inactive); that for `CCc1nc2ccc(C(=O)Nc3ccc(OC)c(OC)c3)cn2c1N(C)C(=O)c1cccc(OC)c1`, -9.49% (inactive).
The result for `c1ccc(C(=NNc2nc3ccccc3s2)c2ccccn2)cc1` reads 60.3% (active).
The result for `CCC(=O)N1CCC(C)(C(=O)Nc2cc(OC)c(OC)c(OC)c2)C1` (configuration not stated) reads -5.88% (inactive); that for `O=C(Nc1cccc(NC(=O)c2ccccc2[N+](=O)[O-])c1)c1ccccc1Cl`, -9.06% (inactive); that for `CCOc1cc(NS(=O)(=O)c2ccc(OC)cc2)c(OCC)cc1NC(C)=O`, 11.6% (inactive).
For the compound `Cc1ccc(Cc2c(-c3ccco3)nc3ccc(Cl)cn23)cc1`, the inhibition is 2.16% (inactive).
The result for `CCOC(=O)C1=CC[C@@H](c2ccncc2)N(S(=O)(=O)c2ccc(C)cc2)C1` reads 27.8% (inactive); that for `c1ccc2c(CCN3CCNC[C@H]3Cc3cccc4ccccc34)cccc2c1`, -8.29% (inactive).
In the case of `CC(=O)Nc1cccc(Nc2ccc(C#N)cc2)c1`, the inhibition was -24.3% (inactive).
The result for `Cc1cccc(-n2ncc3c(=O)[nH]c(SCC(=O)Nc4cc(C)on4)nc32)c1` reads 15.5% (inactive).
The result for `CC(=O)c1cc(CN2CCC(C(=O)Nc3cccc(-c4cscn4)c3)CC2)cs1` reads 2.3% (inactive); that for `CCC(C)(C)c1ccc(Oc2ccc(NC(=O)COC(=O)C3=COCCO3)cc2)cc1`, 11.8% (inactive).
The result for `CN(C)CCCN(C(=O)c1ccc(S(=O)(=O)N2CCCCCC2)cc1)c1nc2ccc(Br)cc2s1` reads 57.8% (active).
Take `Cc1sc2ncn(CC(=O)NCCCC(=O)N(C)Cc3ccccc3)c(=O)c2c1C`: the inhibition is 8.27% (inactive).
The result for `NC(=O)COC(=O)c1cc(S(=O)(=O)N2CCN(c3ccccc3)CC2)ccc1Cl` reads -0.58% (inactive).
The result for `CCOC(=O)/C=c1\s/c(=C\c2ccc(C#N)cc2)c(=O)n1CC(=O)Nc1cccc(C)c1C` reads 57.2% (active).
Take `O=c1c2ccccc2ncn1/N=C/c1ccccc1`: the inhibition is -247% (inactive).
The result for `O=C1/C(=C\c2ccc([N+](=O)[O-])cc2)CS(=O)(=O)C/C1=C/c1ccc([N+](=O)[O-])cc1` reads 100% (active); that for `CSc1ccccc1NC(=O)COC(=O)CCCOc1ccc(C)cc1`, 8.63% (inactive); that for `CC1CC(C)CN(CC(=O)N2c3ccccc3CCc3ccccc32)C1` (configuration not stated), 9.54% (inactive).
For `CN(Cc1ccccc1F)C(=O)C(Cc1ccccc1)NC(=O)c1ccccc1` (configuration not stated), the inhibition was 53.2% (active).
In the case of `CCCCc1ccc(S(=O)(=O)NC(=O)C2(C)CCN2C(=O)c2ccccc2)cc1` (configuration not stated), the inhibition is 0.57% (inactive).
The result for `Cc1cc(O)ccc1-c1cc(C(=O)NCc2cc(C(F)(F)F)cc(C(F)(F)F)c2)[nH]n1` reads 5.2% (inactive).
For the compound `O=C(Cc1ccc([N+](=O)[O-])cc1)Nc1ccc(C(=O)N2CCOCC2)cc1`, the inhibition is -2.85% (inactive).
The result for `CCOc1cc2[nH]c(=S)n(Cc3ccc(C(=O)NCCOC)cc3)c(=O)c2cc1OCC` reads 9.27% (inactive); that for `COc1ccc(Cl)cc1N(CC(=O)N/N=C/c1ccc(OCC(N)=O)cc1)S(C)(=O)=O`, -7.79% (inactive); that for `Cc1cnc(C(=O)OCC(=O)Nc2ccc(Cl)cc2Cl)cn1`, -12% (inactive).
The result for `COc1ccc(CCn2ccc(O)c(Cc3ccc(Cl)cc3Cl)c2=O)cc1OC` reads 6.97% (inactive); that for `Clc1ccc(-c2cc(C3CCNCC3)[nH]n2)c(Cl)c1`, 58.7% (active).
The result for `Clc1cccc(Cc2c(-c3cccc(Cl)c3)nc3ccc(Cl)cn23)c1` reads -112% (inactive); that for `COc1ccc(C(c2nnnn2C2CCCC2)N2CCN(C/C=C/c3ccccc3)CC2)cc1` (configuration not stated), -2% (inactive).
In the case of `COc1ccccc1-n1nnnc1SCC(=O)NC(=O)Cc1ccccc1`, the inhibition is 3.09% (inactive).
The result for `COc1ccc2sc(-c3ccc(S(C)(=O)=O)cc3)c(C#Cc3cncn3C)c2c1` reads 54.5% (active); that for `CC(NC(=O)C(C)(C)C)C(c1cccs1)N1CCN(Cc2ccccc2)CC1` (configuration not stated), 3.48% (inactive).
On to `CCOC(=O)c1c(C)oc2cc(Sc3ccccc3)c(O)c(O)c12`, for which the inhibition is -89% (inactive).
In the case of `COc1ccccc1-n1nnnc1S(=O)(=O)Cc1ccc(Cl)cc1`, the inhibition is 108% (active).
The result for `CN1OC[C@@H]2CN(S(=O)(=O)c3cccc(C(F)(F)F)c3)[C@H](c3ccc(-c4cc5ccccc5o4)cc3)C[C@@H]21` reads 68.8% (active); that for `O=c1oc2ccccc2cc1-c1cn(-c2ccccc2)c(=S)[nH]1`, 98.7% (active).
The result for `COCc1cccc(-c2csc(C(O)c3ccc(F)cc3)n2)c1` (configuration not stated) reads -120% (inactive); that for `CC(C)Cn1c(N)c(C(=O)COC(=O)C2CCCN2C(=O)c2cccs2)c(=O)n(C)c1=O` (configuration not stated), 8.57% (inactive).
The result for `CC1(C(=O)Nc2cccc(Oc3ccccc3)c2)CCN1Cc1ccccc1Cl` (configuration not stated) reads 18.7% (inactive); that for `CC(C)Nc1nc(NCCOc2ccccc2Cl)c2sccc2n1`, 34.3% (inactive); that for `CCCC(=O)NC(C)C(c1cccs1)N1CCN(c2ccccc2)CC1` (configuration not stated), 7.84% (inactive).
Consider `COc1cncc(-c2cnc3sc(NCCc4ccccn4)nn23)c1`, for which the inhibition is 37.3% (inactive).
The result for `CC(OC(=O)/C=C/c1ccccc1)C(=O)NC1CCCCC1C` (configuration not stated) reads 6.61% (inactive); that for `CN(C)C(=O)c1cccc(-c2cnc3sc(NCc4ccc5c(c4)OCO5)nn23)c1`, 50.3% (active); that for `Cc1ccc2nc(-c3ccncc3)cc(C(=O)Nc3ccc(OC(F)F)cc3)c2c1`, 27.7% (inactive).
As for `O=C(Nc1ccc(F)cc1)C1CCCN(S(=O)(=O)c2ccc(-n3cnnn3)cc2)C1` (configuration not stated), the inhibition was 24.8% (inactive).
The result for `Cc1cc(C)nc(S/C=C/C(=O)c2ccccc2)n1` reads 109% (active); that for `COc1cc(F)ccc1-c1cc(C(=O)NCC2CCCCC2)[nH]n1`, -33.4% (inactive).
As to `O=[N+]([O-])c1ccc(CN2CC(N3CC=CC3)CS2(=O)=O)cc1` (configuration not stated), the inhibition was -12% (inactive).
With `CCc1nc2ccc(C(=O)Nc3cc(-c4ccccc4)ccc3OC)cn2c1N(CC)CC(=O)N(C)C`, the inhibition is -22.1% (inactive).
The result for `CC(Nc1ccc([N+](=O)[O-])cc1[N+](=O)[O-])c1ccccc1` (configuration not stated) reads 31.3% (inactive); that for `CCCc1nc2c([nH]1)C(c1cccnc1)C(C#N)=C(N)O2` (configuration not stated), -0.33% (inactive); that for `CN(O)C(=S)c1ccccc1`, 92.1% (active).
The result for `COc1ccccc1-c1c(C#N)c(N)nc2c1CCC2` reads 8.52% (inactive).
Take `COc1cc(NC(=O)c2cc(-c3ccc(F)cc3OC(C)C)n[nH]2)cc(OC)c1OC`: the inhibition is 33.7% (inactive).
The result for `CCc1ccc([C@@H]2CC(=O)[C@@H]3CN(S(=O)(=O)c4ccc(C)cc4)[C@H](c4ccc(Cl)cc4)C[C@@H]3N2S(=O)(=O)c2ccc(C)cc2)cc1` reads 15.4% (inactive); that for `COc1ccc(NC(=O)Cn2c(-c3ccc(OC)cc3)cn(-c3ccc(C)cc3)c2=O)cc1`, -103% (inactive); that for `CC(C)[C@@H]1NC(=O)c2cc([N+](=O)[O-])cc(I)c2NCCC[C@@H](C(=O)NC(CC(=O)O)C(N)=O)NC(=O)[C@H](CO)NC1=O` (some centres not stated), 95.8% (active).
The result for `Cc1cc(Cl)nc(NC(=O)Nc2cccc(Cl)c2)n1` reads -174% (inactive).
As to `CC(=O)Nc1cc(-c2cccc(CO)c2)cn2c(-c3cccc(C(F)(F)F)c3)cnc12`, the inhibition was 19.9% (inactive).
The result for `O=C(Nc1ccc(F)cc1)C1CCN(C(=O)c2ccc([N+](=O)[O-])cc2)CC1` reads 17.8% (inactive); that for `CC(=O)c1nn(-c2ccccc2)c(=Nc2ccccc2)cc1C`, 1.9% (inactive); that for `Cc1ccc(C)c(N2CCN(C(=O)CCCCCn3c(=S)[nH]c4ccc(N5CCOCC5)cc4c3=O)CC2)c1`, 92.5% (active).
The result for `O=C(CCn1c(=S)[nH]c2cc3c(cc2c1=O)OCO3)NCc1ccc(Cl)cc1` reads 9.93% (inactive).
Turning to `CCc1nc2c(OCCc3cccc(OC)c3)cccn2c1N(C)C(=O)c1ccc(C)cc1`, the inhibition was 5.31% (inactive).
The result for `COc1ccc(-c2coc3c(C(=O)NC(C)C)cccc23)c(C)c1` reads 10.8% (inactive); that for `OC[C@@H]1CN(Cc2ccc(F)cc2)C[C@H](n2cnc3c(NC4CCCC4)ncnc32)O1`, 12.2% (inactive); that for `O=[N+]([O-])c1c(NCCO)cc(Sc2nc3ccccc3s2)c2nonc12`, 102% (active).
The result for `COc1cc(CNCCN(C)C)ccc1OCc1c(F)cccc1Cl` reads 2.85% (inactive); that for `CC1(C(=O)NCc2ccco2)Cc2c(-c3ccc4c(c3)OCO4)ccnc2O1` (configuration not stated), 7.44% (inactive); that for `CCN(CC)S(=O)(=O)c1ccc(NC(=O)c2cccnc2Cl)c(NC(=O)c2cccnc2Cl)c1`, 104% (active).
For `O=C(O)c1cc([N+](=O)[O-])c(Nc2cccc3ccccc23)c([N+](=O)[O-])c1`, the inhibition was 5.86% (inactive).
For `COc1cc(CNc2ncnc3c2ncn3[C@H]2CN(Cc3cccs3)C[C@@H](CO)O2)cc(OC)c1OC`, the inhibition is 10.1% (inactive).
The result for `O=C1N[C@@H](c2ccccc2)COC(=O)[C@H](Cc2ccc(F)cc2)C/C=C\C[C@@H]1CC(=O)N(CCO)Cc1ccccc1` reads 24.9% (inactive).
With `COc1ccc(CCCNC(=O)C2Cc3c(-c4cccc(C(N)=O)c4)ccnc3O2)cc1` (configuration not stated), the inhibition was 14.7% (inactive).
The result for `S=C(NCCCc1ccccc1)Nc1ccc(Br)cc1` reads 5.05% (inactive); that for `CC(C)OC(=O)c1ccc(NCc2cc(O)ccc2O)cc1Cl`, 64% (active).
The result for `CC1(c2ccccc2)NC(=O)N(CC(=O)Nc2cc(Cl)ccc2N2CCOCC2)C1=O` (configuration not stated) reads 2.35% (inactive); that for `Cc1nc2ccccc2c2oc(C(=O)NCCCN3CCC(C)CC3)cc12`, -9.23% (inactive).
For `Cc1ccccc1OCCC(=O)OCC(=O)NC(C)c1ccccc1` (configuration not stated), the inhibition is -0.76% (inactive).
As for `CCN(CC)CCNC(=O)Cn1cnc2sc(C)c(S(=O)(=O)N3CCOCC3)c2c1=O`, the inhibition is -0.66% (inactive).
The result for `COC(=O)/C=C\C(=O)Nc1cccc([N+](=O)[O-])c1` reads 106% (active).
